Test results published in PubChem BioAssay AID686978 (National Center for Advancing Translational Sciences (NCATS), 2013).
About 64,000 (15%) of roughly 420,000 compounds were called active. Another 27% or so got no clear call; they are omitted. A selection follows. Unmarked numbers belong to inactive results. The call rests on the fitted dose curve; in most records, active means well fitted inhibition curve with a large enough effect; inconclusive means small, poorly fitted or top-dose-only effect; inactive means flat fitted curve, though single readings scatter.

assay: qHTS for Inhibitors of human tyrosyl-DNA phosphodiesterase 1 (TDP1): qHTS in cells in absence of CPT; conditions: DT40 Tdp1-/- hTDP1 cells, no CPT, ATP luminescence, 48 h; activity change, negative = growth inhibition: at 46.2 µM (top of the series); further: nearly all actives have a fitted effect of over 55% in size
How it was run: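 Cells were dispensed at 400 per well, compounds added by pin tool, plates incubated ≥48 hr at 37 °C, then CellTiter-Glo added for 30 min at room temperature before luminescence reading. Line: DT40 Tdp1-/- complemented with hTDP1; camptothecin omitted.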
On the % scale 0 is the no-effect control and ±100 the full control effect; potency means the concentration at half of the fitted maximal effect.

With `CCc1nn(CC(=O)N2CCN(c3cc(C)ccc3C)CC2)c(=O)c2cc3occc3n12` as the compound, how does the “activity change, negative = growth inhibition” value read?
The value was -16.9%.

For `Cn1cccc1/C=C1\SC(=S)N(NC(=O)c2ccc(Cl)cc2)C1=O`, which “activity change, negative = growth inhibition” value is on record?
Its value is -13.3%.

With `Cc1ccc(NC(=O)Cn2cnc3nc4c(cc3c2=O)CCCC4)cc1Cl` as the compound, how does the “activity change, negative = growth inhibition” value read?
The value was 2.29%.

For `COCCNC(=O)CSc1nc(N)c(NC(=O)c2ccco2)c(=O)[nH]1`, which “activity change, negative = growth inhibition” value is on record?
Its value is 17.3%.

For `CCOC(=O)N1CCN(Cc2nc3cc(NC(C)=O)ccc3n2C)CC1`, which “activity change, negative = growth inhibition” value is on record?
Its value is 0.858%.

Which “activity change, negative = growth inhibition” value does the source give for `CCOc1ccccc1NC(=O)C1CCN(S(=O)(=O)c2c(C)nn(C)c2C)CC1` here?
Its value is -18.3%.

Which “activity change, negative = growth inhibition” value does the source give for `O=C(Nc1ccc(S(=O)(=O)N2CCOCC2)cc1)c1ccc2ncsc2c1` here?
The value was 2.34%.

Which “activity change, negative = growth inhibition” value does the source give for `Cc1ccc(C)c(NC(=O)COC(=O)Cn2c(C)csc2=O)c1` here?
The value was -18.8%.

For `COc1ccccc1OCC(=O)O/N=C(\N)c1ccccn1`, which Potency is on record?
The Potency was “inactive”.

Which “activity change, negative = growth inhibition” value does the source give for `CC1CN(S(=O)(=O)c2cccc(C(F)(F)F)c2)CN1C(=O)N1CCOCC1` (stereo not given) here?
The value was 1.17%.

For `O=C(COC(=O)CNC(=O)c1ccco1)Nc1ccc(F)cc1`, which “activity change, negative = growth inhibition” value is on record?
The value was 3.34%.

For `COc1cccc(Nc2nc3ccccc3c3nncn23)c1`, which Potency is on record?
Its Potency is 25.9 µM (active).

For `O=C(CSc1nc2nccnc2c(=O)n1CCc1c[nH]c2ccccc12)Nc1ccccc1F`, which Potency is on record?
The Potency was 8.2 µM (active).

For `COc1cccc(/C=N/NC(=O)CNC(=O)c2ccc(S(=O)(=O)N3CCOCC3)cc2)c1OC`, which “activity change, negative = growth inhibition” value is on record?
Its value is -23.8%.

With `COc1ccc(-n2nnnc2CNC(=O)c2ccc3ccccc3c2)cc1` as the compound, how does the “activity change, negative = growth inhibition” value read?
The value was -26.4%.

Which “activity change, negative = growth inhibition” value does the source give for `COCCn1c(C)cc(C(=O)COC(=O)CNC(=O)c2ccco2)c1C` here?
Its value is 0.941%.

For `Cc1cc(C)n(-c2ccc(C(=O)O)cc2[N+](=O)[O-])n1`, which “activity change, negative = growth inhibition” value is on record?
Its value is -0.656%.

With `CCOc1ccccc1NC(=O)Nc1cc(OC)ccc1OC` as the compound, how does the “activity change, negative = growth inhibition” value read?
The value was 0.675%.

With `CC(NC(=O)c1cc(Sc2ccc(F)cc2F)nc2ccccc12)c1ccccc1` (stereo not given) as the compound, how does the Potency read?
The Potency was 23.1 µM (active).

For `CCN(C(=O)Cc1c(C(=O)O)n(CC)c2ccccc12)c1ccccc1C`, which “activity change, negative = growth inhibition” value is on record?
Its value is -6.5%.

For `CC1CCN(S(=O)(=O)c2ccc(S(=O)(=O)NCc3ccco3)cc2)CC1`, which “activity change, negative = growth inhibition” value is on record?
Its value is -18.4%.

For `CCOC(=O)c1cnc2c(C)cc(C)cc2c1Nc1ccc(N2CCOCC2)cc1`, which Potency is on record?
Its Potency is 5.8 µM (active).

With `Cc1cc(C)n(-c2nc(O)cc(=O)[nH]2)n1` as the compound, how does the “activity change, negative = growth inhibition” value read?
Its value is 8.33%.

For `CC(C)C1Nc2c(C(=O)O)cccc2C(Nc2ccccc2C(=O)O)C1(C)C` (stereo not given), which “activity change, negative = growth inhibition” value is on record?
The value was 3.53%.

Which Potency does the source give for `COCCn1c(CN(Cc2ccccc2)Cc2ccccc2)nc2c1c(=O)n(C)c(=O)n2C` here?
Its Potency is 25.9 µM (active).

For `Cc1ccc2c(CSc3nncs3)cc(=O)oc2c1`, which “activity change, negative = growth inhibition” value is on record?
Its value is -5.24%.

With `CCOc1ccc(NC(=O)c2ccc(CSc3nnnn3C)cc2)cc1` as the compound, how does the “activity change, negative = growth inhibition” value read?
The value was -21%.

For `Cc1ccc(CNC(=O)c2c(-c3ccccc3)noc2C)cc1`, which “activity change, negative = growth inhibition” value is on record?
The value was -4.56%.

For `S=c1[nH]nc(-c2ccc(Cl)cc2)n1CC1CCCO1` (stereo not given), which “activity change, negative = growth inhibition” value is on record?
Its value is -20.9%.

With `CCCCCOC(=O)c1ccc(N2C(=O)C3C4C=CC(C4)C3C2=O)cc1` (stereo not given) as the compound, how does the “activity change, negative = growth inhibition” value read?
Its value is -27.6%.

Which Potency does the source give for `Cc1cc(NC(=O)/C=C/C(=O)N(c2ccccc2C)C(C(=O)NC2CCCC2)c2ccc(F)cc2)no1` (stereo not given) here?
Its Potency is 23.1 µM (active).

Which Potency does the source give for `CSCCC(=O)N1CCCC(CNC(=O)c2ccccc2Cl)C1` (stereo not given) here?
Its Potency is “inactive”.

For `CC(C)(C)N1C(=O)c2c(C(=O)OCc3ccccc3)[nH]c(-c3ccccc3)c2C1=O`, which “activity change, negative = growth inhibition” value is on record?
The value was -7.09%.

For `O=C(NC1=CC(=O)c2ccccc2C1=O)c1ccccc1`, which Potency is on record?
The Potency was 1.16 µM (active).

With `O=C(COc1ccc2c(C(F)(F)F)cc(=O)oc2c1)Nc1ccc2c(c1)OCCO2` as the compound, how does the “activity change, negative = growth inhibition” value read?
The value was -5.56%.

With `CCOC(=O)Cc1csc(NC(NC(=O)OCC)(C(F)(F)F)C(F)(F)F)n1` as the compound, how does the “activity change, negative = growth inhibition” value read?
Its value is -14.5%.

With `CN(C)CCCNC(=S)N1CCC(c2nc3ccccc3[nH]2)CC1` as the compound, how does the “activity change, negative = growth inhibition” value read?
Its value is 10.9%.

With `CN(C(=O)COC(=O)Cn1cnc2c1c(=O)n(C)c(=O)n2C)C1(C#N)CCCCC1` as the compound, how does the “activity change, negative = growth inhibition” value read?
Its value is 0.855%.

With `Cc1cc(=O)oc2ccc(OCC(=O)O)cc12` as the compound, how does the “activity change, negative = growth inhibition” value read?
Its value is 14.6%.

Which Potency does the source give for `COc1cccc(/C=N/Nc2ncc(C(F)(F)F)cc2Cl)c1O` here?
The Potency was 4.11 µM (active).

With `CCc1c(-c2ccccc2)nc(N)c(C#N)c1-c1cccs1` as the compound, how does the “activity change, negative = growth inhibition” value read?
The value was -7.76%.

Which “activity change, negative = growth inhibition” value does the source give for `O=C(Nc1ccnn1C1CCN(Cc2cccc(OCCO)c2)CC1)C1CCCC1` here?
Its value is 0.788%.

With `COCCn1c(=O)c(-c2cc(F)cc(F)c2)nc2cncnc21` as the compound, how does the “activity change, negative = growth inhibition” value read?
Its value is 10.5%.

With `CCOC(=O)C1=CC[C@@H](c2ccncc2)N(S(=O)(=O)c2ccc(C)cc2)C1` as the compound, how does the Potency read?
The Potency was 23.1 µM (active).

With `CC(=O)Nc1ccc(S(=O)(=O)N2CCn3cccc3C2C)cc1` (stereo not given) as the compound, how does the “activity change, negative = growth inhibition” value read?
The value was 7.81%.

Which Potency does the source give for `c1ccc2c(c1)OCC(CNc1ncnc3nc[nH]c13)O2` (stereo not given) here?
The Potency was 13 µM (active).

Which “activity change, negative = growth inhibition” value does the source give for `CCC(=O)Nc1ccccc1-c1nc2ccccc2n(CC(=O)Nc2ccc(C)c(C)c2)c1=O` here?
Its value is -29%.

For `O=C(NCC(=O)N(c1ccccc1)C(C(=O)NCC1CCCO1)c1ccccc1)c1cccs1` (stereo not given), which “activity change, negative = growth inhibition” value is on record?
The value was -18%.

With `COc1ccc(CCNC(=O)c2ccc3c(c2)nc(C)n3-c2ccc(Br)cc2)cc1OC` as the compound, how does the Potency read?
Its Potency is 20.6 µM (active).

Which “activity change, negative = growth inhibition” value does the source give for `CCCNC(=O)C(=O)Nc1cc2c3c(c1)CCC(=O)N3CCC2` here?
The value was 4.33%.
